Experimental data from paper PMC11006913.
Residue numbers refer to the chain shown, from its start.

Assays:
Test in all cases: PBM; 200 nM protein, PBS
Settings in all cases: dsDNA, one strand shown
SIX6 [1] = biological target: T1, SIX6 (Homo sapiens, UniProt O95475 114-200, L167I)
T1 sequence: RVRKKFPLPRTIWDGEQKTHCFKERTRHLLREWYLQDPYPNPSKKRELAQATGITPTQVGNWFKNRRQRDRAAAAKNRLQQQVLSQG

SIX6 [2] = biological target: T2, SIX6 (Homo sapiens, UniProt O95475 114-200, L143V)
T2 sequence: T1 sequence with L30V, I54L

SIX6 [3] = biological target: T3, SIX6 (Homo sapiens, UniProt O95475 114-200, H141N)
T3 sequence: T1 sequence with H28N, I54L

SIX6 [4] = biological target: T4, SIX6 (Homo sapiens, UniProt O95475 114-200, T165P)
T4 sequence: T1 sequence with T52P, I54L

SIX6 [5] = biological target: T5, SIX6 (Homo sapiens, UniProt O95475 114-200, L167M)
T5 sequence: T1 sequence with I54M

SIX6 [6] = biological target: T6, SIX6 (Homo sapiens, UniProt O95475 114-200, L143M)
T6 sequence: T1 sequence with L30M, I54L

SIX6 [7] = biological target: T7, SIX6 (Homo sapiens, UniProt O95475 114-200, L143I)
T7 sequence: T1 sequence with L30I, I54L

SIX6 [8] = biological target: T8, SIX6 (Homo sapiens, UniProt O95475 114-200, T165G)
T8 sequence: T1 sequence with T52G, I54L

SIX6 [9] = biological target: T9, SIX6 (Homo sapiens, UniProt O95475 114-200, T139Q)
T9 sequence: T1 sequence with T26Q, I54L

SIX6 [10] = biological target: T10, SIX6 (Homo sapiens, UniProt O95475 114-200, T165A)
T10 sequence: T1 sequence with T52A, I54L

SIX6 [11] = biological target: T11, SIX6 (Homo sapiens, UniProt O95475 114-200, L167V)
T11 sequence: T1 sequence with I54V

SIX6 [12] = biological target: T12, SIX6 (Homo sapiens, UniProt O95475 114-200)
T12 sequence: T1 sequence with I54L

SIX6 [13] = biological target: T13, SIX6 (Homo sapiens, UniProt O95475 114-200, T165I)
T13 sequence: T1 sequence with T52I, I54L

Row | Sequence | binding signal (SIX6 [1]) | binding signal (SIX6 [2]) | binding signal (SIX6 [3]) | binding signal (SIX6 [4]) | binding signal (SIX6 [5]) | binding signal (SIX6 [6]) | binding signal (SIX6 [7]) | binding signal (SIX6 [8]) | binding signal (SIX6 [9]) | binding signal (SIX6 [10]) | binding signal (SIX6 [11]) | binding signal (SIX6 [12]) | binding signal (SIX6 [13])
1 | ATATCATC | 11.3 upbm affinity estimate (log intensity, higher = more binding, comparable within an allelic series) | 10.5 upbm affinity estimate (log intensity, higher = more binding, comparable within an allelic series) | 11.2 upbm affinity estimate (log intensity, higher = more binding, comparable within an allelic series) | 10 upbm affinity estimate (log intensity, higher = more binding, comparable within an allelic series) | 10.8 upbm affinity estimate (log intensity, higher = more binding, comparable within an allelic series) | 11.1 upbm affinity estimate (log intensity, higher = more binding, comparable within an allelic series) | 10.5 upbm affinity estimate (log intensity, higher = more binding, comparable within an allelic series) | 11.3 upbm affinity estimate (log intensity, higher = more binding, comparable within an allelic series) | 11.3 upbm affinity estimate (log intensity, higher = more binding, comparable within an allelic series) | 11.2 upbm affinity estimate (log intensity, higher = more binding, comparable within an allelic series) | 11 upbm affinity estimate (log intensity, higher = more binding, comparable within an allelic series) | 11.1 upbm affinity estimate (log intensity, higher = more binding, comparable within an allelic series) | 11.1 upbm affinity estimate (log intensity, higher = more binding, comparable within an allelic series)
2 | GATATCCA | 11.1 upbm affinity estimate (log intensity, higher = more binding, comparable within an allelic series) | 10.3 upbm affinity estimate (log intensity, higher = more binding, comparable within an allelic series) | 11 upbm affinity estimate (log intensity, higher = more binding, comparable within an allelic series) | 9.81 upbm affinity estimate (log intensity, higher = more binding, comparable within an allelic series) | 10.7 upbm affinity estimate (log intensity, higher = more binding, comparable within an allelic series) | 10.9 upbm affinity estimate (log intensity, higher = more binding, comparable within an allelic series) | 10.3 upbm affinity estimate (log intensity, higher = more binding, comparable within an allelic series) | 11.1 upbm affinity estimate (log intensity, higher = more binding, comparable within an allelic series) | 11 upbm affinity estimate (log intensity, higher = more binding, comparable within an allelic series) | 11 upbm affinity estimate (log intensity, higher = more binding, comparable within an allelic series) | 10.9 upbm affinity estimate (log intensity, higher = more binding, comparable within an allelic series) | 10.9 upbm affinity estimate (log intensity, higher = more binding, comparable within an allelic series) | 10.8 upbm affinity estimate (log intensity, higher = more binding, comparable within an allelic series)
3 | CCCCGCAG | 9.03 upbm affinity estimate (log intensity, higher = more binding, comparable within an allelic series) | 8.85 upbm affinity estimate (log intensity, higher = more binding, comparable within an allelic series) | 9.03 upbm affinity estimate (log intensity, higher = more binding, comparable within an allelic series) | 8.95 upbm affinity estimate (log intensity, higher = more binding, comparable within an allelic series) | 9 upbm affinity estimate (log intensity, higher = more binding, comparable within an allelic series) | 8.92 upbm affinity estimate (log intensity, higher = more binding, comparable within an allelic series) | 8.95 upbm affinity estimate (log intensity, higher = more binding, comparable within an allelic series) | 9.04 upbm affinity estimate (log intensity, higher = more binding, comparable within an allelic series) | 8.99 upbm affinity estimate (log intensity, higher = more binding, comparable within an allelic series) | 8.96 upbm affinity estimate (log intensity, higher = more binding, comparable within an allelic series) | 8.93 upbm affinity estimate (log intensity, higher = more binding, comparable within an allelic series) | 8.96 upbm affinity estimate (log intensity, higher = more binding, comparable within an allelic series) | 8.97 upbm affinity estimate (log intensity, higher = more binding, comparable within an allelic series)
4 | GGCCGCCA | 8.71 upbm affinity estimate (log intensity, higher = more binding, comparable within an allelic series) | 8.68 upbm affinity estimate (log intensity, higher = more binding, comparable within an allelic series) | 8.73 upbm affinity estimate (log intensity, higher = more binding, comparable within an allelic series) | 8.9 upbm affinity estimate (log intensity, higher = more binding, comparable within an allelic series) | 8.74 upbm affinity estimate (log intensity, higher = more binding, comparable within an allelic series) | 8.71 upbm affinity estimate (log intensity, higher = more binding, comparable within an allelic series) | 8.7 upbm affinity estimate (log intensity, higher = more binding, comparable within an allelic series) | 8.66 upbm affinity estimate (log intensity, higher = more binding, comparable within an allelic series) | 8.63 upbm affinity estimate (log intensity, higher = more binding, comparable within an allelic series) | 8.66 upbm affinity estimate (log intensity, higher = more binding, comparable within an allelic series) | 8.8 upbm affinity estimate (log intensity, higher = more binding, comparable within an allelic series) | 8.68 upbm affinity estimate (log intensity, higher = more binding, comparable within an allelic series) | 8.7 upbm affinity estimate (log intensity, higher = more binding, comparable within an allelic series)
5 | GATACATA | 11.1 upbm affinity estimate (log intensity, higher = more binding, comparable within an allelic series) | 10.4 upbm affinity estimate (log intensity, higher = more binding, comparable within an allelic series) | 11 upbm affinity estimate (log intensity, higher = more binding, comparable within an allelic series) | 10 upbm affinity estimate (log intensity, higher = more binding, comparable within an allelic series) | 10.7 upbm affinity estimate (log intensity, higher = more binding, comparable within an allelic series) | 10.9 upbm affinity estimate (log intensity, higher = more binding, comparable within an allelic series) | 10.4 upbm affinity estimate (log intensity, higher = more binding, comparable within an allelic series) | 11 upbm affinity estimate (log intensity, higher = more binding, comparable within an allelic series) | 11.1 upbm affinity estimate (log intensity, higher = more binding, comparable within an allelic series) | 11 upbm affinity estimate (log intensity, higher = more binding, comparable within an allelic series) | 10.8 upbm affinity estimate (log intensity, higher = more binding, comparable within an allelic series) | 10.9 upbm affinity estimate (log intensity, higher = more binding, comparable within an allelic series) | 10.8 upbm affinity estimate (log intensity, higher = more binding, comparable within an allelic series)
6 | GATACCTA | 11.1 upbm affinity estimate (log intensity, higher = more binding, comparable within an allelic series) | 10.3 upbm affinity estimate (log intensity, higher = more binding, comparable within an allelic series) | 11.1 upbm affinity estimate (log intensity, higher = more binding, comparable within an allelic series) | 9.79 upbm affinity estimate (log intensity, higher = more binding, comparable within an allelic series) | 10.6 upbm affinity estimate (log intensity, higher = more binding, comparable within an allelic series) | 11.1 upbm affinity estimate (log intensity, higher = more binding, comparable within an allelic series) | 10.4 upbm affinity estimate (log intensity, higher = more binding, comparable within an allelic series) | 11.2 upbm affinity estimate (log intensity, higher = more binding, comparable within an allelic series) | 11.2 upbm affinity estimate (log intensity, higher = more binding, comparable within an allelic series) | 11.1 upbm affinity estimate (log intensity, higher = more binding, comparable within an allelic series) | 10.9 upbm affinity estimate (log intensity, higher = more binding, comparable within an allelic series) | 11 upbm affinity estimate (log intensity, higher = more binding, comparable within an allelic series) | 10.9 upbm affinity estimate (log intensity, higher = more binding, comparable within an allelic series)
